In the library only some 3% were active in any assay of this set; here they are far more common.
GCN5L2 inh – blocks human GCN5L2 histone acetyltransferase; GCN5L2 HAT assay, ThioGlo1 CoA-SH fluorescence; Potency, µM (series often up to 58.9 µM), for the others: top-dose activity change, negative = inhibition, hits mostly inhibitors; 0.21% of 390,000 active; note: potency is the fitted concentration of half-maximal effect; % is set by controls: 0 for no effect and ±100 for the full control effect
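Compounds, pin-transferred from DMSO stocks, meet 20nM GCN5L2 for 15 min before the reaction begins with H3(1-25) peptide (75uM) and acetyl-CoA (70uM). Thiol-reactive ThioGlo1 reports CoA release over 20 min at room temperature.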
TSG101-PTAP inh – blocks PTAP/TSG101 interaction to inhibit HIV-1 budding; Q99816; Fluorescence polarization, FITC-PTAP peptide / Tsg101 binding; Potency, µM (titrated, usually from 115 µM), for inactives: at the top dose activity change, negative = inhibition, actives largely listed as inhibitors; 340,000 tested, under 10 active; AID 493005; active = well fitted inhibition curve with a large enough effect in the main read-out, with a control signal flat, not every such curve was filed as active; inconclusive = small, poorly fitted or top-dose-only effect, or effect the other way, or a change in a side signal; inactive = no such curve, though single readings can be large or run the other way; note: potency is the fitted concentration of half-maximal effect; % of control where 0% means no effect
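Tsg101 binding domain (10 uM final) was mixed with compound and a FITC-labeled PTAP peptide (50 nM final) in HEPES pH 7.5 buffer with NaCl, Tween 20, EDTA and TCEP; fluorescence polarization was read after 20 min at r.t.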
PLK1 PBD inh – inhibitors of human PLK1 polo-box domain binding. Plk1 PBD binding of FITC phosphopeptide, fluorescence polarization. Potency, µM, for the others: max response, negative = inhibition, most hits filed as inhibitors. 2.8% of 360,000 active; note: potency is the fitted concentration of half-maximal effect; series mostly up to about 57 µM; % is set by controls: 0 for no effect and ±100 for the full control effect; nearly all actives have a fitted effect of over 65% in size
Target sequence (P53350 whole entry, looked up, the tested form may be a part): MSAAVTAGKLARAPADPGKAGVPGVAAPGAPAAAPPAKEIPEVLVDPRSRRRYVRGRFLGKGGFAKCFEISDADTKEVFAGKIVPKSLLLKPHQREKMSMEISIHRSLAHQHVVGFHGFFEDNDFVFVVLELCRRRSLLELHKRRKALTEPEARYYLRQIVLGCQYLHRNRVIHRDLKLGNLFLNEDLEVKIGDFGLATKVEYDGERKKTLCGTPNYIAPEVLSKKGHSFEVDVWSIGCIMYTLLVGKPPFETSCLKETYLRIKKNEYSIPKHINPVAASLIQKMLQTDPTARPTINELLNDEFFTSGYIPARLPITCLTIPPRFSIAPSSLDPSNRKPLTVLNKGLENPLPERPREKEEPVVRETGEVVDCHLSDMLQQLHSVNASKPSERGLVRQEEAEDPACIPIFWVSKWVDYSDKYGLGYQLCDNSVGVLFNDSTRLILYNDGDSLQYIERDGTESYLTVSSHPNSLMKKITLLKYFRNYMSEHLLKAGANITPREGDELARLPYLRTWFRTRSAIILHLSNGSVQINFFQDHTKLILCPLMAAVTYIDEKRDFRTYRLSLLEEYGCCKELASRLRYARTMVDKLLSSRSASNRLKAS
USP1 inh – blocks the human USP1/UAF1 deubiquitinase complex | Potency, µM (highest dose often 57.1 µM), for the others: at the top dose activity change, negative = inhibition, hits mostly inhibitors | 0.23% of 390,000 active | O94782 | recombinant USP1/UAF1, Ub-Rhodamine cleavage fluorescence; note: potency is the fitted concentration of half-maximal effect; % is set by controls: 0 for no effect and ±100 for the full control effect; nearly all actives have a fitted effect of over 60% in size
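USP1/UAF1 complex at 1 nM was preincubated with compound for 15 min at room temperature, then Ub-Rho substrate (150nM final) was added. Fluorescence (480/540 nm) was read kinetically, 6 reads every 60 seconds.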
VDR inhibitor – vitamin D3 receptor (human) inhibition; P11473; Potency, µM, inactives show max response, negative = inhibition, actives largely listed as inhibitors; VDR-SRC2-3 peptide fluorescence polarization, 2 h; AID 504847; 0.93% of 400,000 active; note: potency is the fitted concentration of half-maximal effect; % is set by controls: 0 for no effect and ±100 for the full control effect
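Two reagent solutions held at 4 deg C in the dark were dispensed, compounds pinned at 23 nl, and the mixture incubated 2 h at room temperature. Read-out: fluorescence polarization of VDR–SRC2-3 peptide binding.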
USP1 UbRho – USP1-UAF1 deubiquitinase inhibition validated; Potency, µM (doses to about 56.8 µM), for the others: at the highest dose activity change, negative = inhibition, most hits filed as inhibitors; 50% of 50 active; AID 540327; shares compounds with VDR inhibitor; Ub-Rhodamine cleavage, fluorescence kinetic read
VDR confirm – inhibits human vitamin D receptor, primary hit validation; shares compounds with VDR inhibitor; VDR-coactivator inhibition assay, qHTS confirmation; Potency, µM, most hits filed as inhibitors; 89% of 840 active; note: potency is the fitted concentration of half-maximal effect
VDR FP – blocks human VDR-coactivator binding in fluorescein assay. shares compounds with VDR inhibitor. VDR-coactivator binding, fluorescein fluorescence polarization. Potency, µM (titrated, usually from 57.1 µM), inactives show at the top dose activity change, negative = inhibition, hits mostly inhibitors. 48% of 840 active. AID 602200; note: potency is the fitted concentration of half-maximal effect
VDR bla reporter – VDR (human) inhibition, cell-based beta-lactamase validation; shares compounds with VDR inhibitor; VDR beta-lactamase reporter cells, FRET ratio; cells co-treated with VDR agonist LG190178; Potency, µM (highest dose often 46.1 µM), for the others: top-dose activity change, negative = inhibition, hits mostly inhibitors; 23% of 840 active; AID 602202; note: potency is the fitted concentration of half-maximal effect; % is set by controls: 0 for no effect and ±100 for the full control effect
VDR cytotox – cell toxicity, VDR inhibitor hit counter-screen. cytotoxicity counter-screen, cell viability, qHTS. 18% of 840 active. shares compounds with VDR inhibitor. Potency, µM (doses to about 48.3 µM), for inactives: at the highest dose activity change, negative = cytotoxicity, usual class: cytotoxic;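 note: potency is the fitted concentration of half-maximal effect; plate controls were DMSO for no effect and high-concentration cycloheximide for full effect; nearly all actives have a fitted effect of over 75% in size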
* = called active by the depositor; u = inconclusive; x = no result shown. Unless noted, calls come from the whole dose curve; as a rule, active = well fitted curve in the direction sought with a large enough effect; inconclusive = small, poorly fitted or top-dose-only effect, or another doubt; inactive = no such curve, though single readings can be large; an effect the other way counts as inactive or inconclusive.

SMILES | GCN5L2 inh | TSG101-PTAP inh | PLK1 PBD inh | USP1 inh | VDR inhibitor | VDR confirm | VDR FP | VDR bla reporter | VDR cytotox | others
Cc1ccc(C=Nc2ccc(N(C)C)cc2)o1 | -4% | -13% | -2% | u | 1µM* | 12* | 39% | -1% | 1%
O=C1ON=C(c2ccccc2)/C1=C/c1ccc(OS(=O)(=O)c2ccccc2)cc1 | u | -7% | 6µM* | -8% | u | 3.5* | 3.2µM* | 2% | 8%
Cc1ccc(S(=O)(=O)n2cnc3cc([N+](=O)[O-])ccc32)cc1C | u | -1% | -12% | -6% | 2% | x | x | x | x
COc1ccc(/C=C/C(=O)c2ccc(O)cc2O)cc1 | -28% | x | x | x | u | x | x | x | x
CC1=NN(c2ccccc2)C(=O)/C1=C\C=C\c1ccccc1 | u | -4% | 0% | u | 40µM* | 19* | u | u | -25%
CCOC(=O)c1cccc(NC(=O)CC2C(=O)N(c3ccccc3)C(=O)N2Cc2ccco2)c1 (stereo unspecified) | u | x | x | 13% | 7% | x | x | x | x
Cc1cccc(CCNC(=O)c2cc3c(=O)[nH]c4ccc(C)cc4c3s2)c1 | 1% | x | x | -22% | -14% | x | x | x | x
Cc1ccc(CNC(=O)c2ccc(CSCc3ccccc3Cl)o2)cc1 | 1% | x | x | 11% | -7% | x | x | x | x
COC(=O)c1c(NC(=O)CCCOc2ccc(C)cc2)sc2c1C(C(=O)OC)CC2 (stereo unspecified) | u | x | x | -9% | u | x | x | x | x
COc1cccc(-c2ccc3ncnc(NCc4ccccc4)c3c2)c1 | -27% | x | x | x | -10% | x | x | x | x
O=C1NN(c2ccccc2)C(=O)/C1=C/c1ccc(Sc2ccc(Cl)cc2)o1 | x | -4% | 3µM* | 4% | 79µM* | u | u | -5% | x
Cc1c(Cl)cccc1-n1ncc(C(=O)Nc2ccc(Br)cc2F)c1C1CCNCC1 | -2% | x | x | -11% | -2% | x | x | x | x
CC(=O)Nc1sc(N/N=C\c2ccccc2F)nc1-c1cccs1 | -9% | -2% | -12% | 2% | 50µM* | 2.4* | 2.2µM* | 29% | u
CCOc1ccc(C(=O)/C=C/Nc2ccc(S(=O)(=O)Nc3onc(C)c3C)cc2)cc1 | u | -1% | -27% | -6% | 0% | x | x | x | x
O=C(Nc1cc(S(=O)(=O)N2CCOCC2)ccc1N1CCCCC1)c1cc(-c2ccccn2)nc2ccccc12 | -8% | 2% | 4.2µM* | -10% | 45µM* | 24* | 8.9µM* | 22% | -2%
N[C@@H](Cc1cc(-c2ccc(Cl)cc2Cl)cc(CP(=O)(O)O)c1O)C(=O)O | u | x | x | x | 45µM* | x | x | x | x | USP1 UbRho=42µM*
O=[N+]([O-])c1c(Nc2ccc(O)cc2)cc(Cl)c2nonc12 | 1% | -1% | 1.7µM* | u | u | 2.5* | 2µM* | u | 9.5µM*
O=C(C[n+]1csc2ccccc21)c1cccc([N+](=O)[O-])c1 | x | x | x | x | x | u | u | 5% | 22%
COc1cccc(/C=C/c2[nH]c(=O)[nH]c(=O)c2[N+](=O)[O-])c1O | -1% | 1% | u | -13% | 22µM* | 21* | u | 14% | 24%
CCOc1ncccc1C(=O)N1CCN(c2cccc(C)c2C)CC1 | -3% | -2% | -17% | 1% | -3% | x | x | x | x
CCC(=O)Nc1cccc(C(=O)/C=C/c2cc(Br)ccc2OC)c1 | -3% | -6% | -11% | -19% | u | 8.9* | 14µM* | 4.6µM* | u
Cc1cccc(NC(c2ccc(O)cc2)c2ccc3ccc(C)nc3c2O)n1 (stereo unspecified) | -9% | -1% | 4.2µM* | -10% | 45µM* | 11* | u | 26% | 0%
CC1(C(=O)NCc2cccc(C(F)(F)F)c2)CCN1CCc1ccccc1 (stereo unspecified) | x | x | 3% | x | x | x | x | x | x
Cc1ccc(CS(=O)(=O)c2ncc(Cl)c(C(=O)Nc3nnc(C(C)C)s3)n2)cc1 | -2% | 3% | u | u | 13µM* | 6.7* | 3.2µM* | 9.2µM* | 18µM*
C=CCOc1ccc(C(=O)/C=C2/C(=O)Nc3ccccc32)cc1 | -3% | -3% | -8% | -23% | u | x | x | x | x
SMILES | GCN5L2 inh | TSG101-PTAP inh | PLK1 PBD inh | USP1 inh | VDR inhibitor | VDR confirm | VDR FP | VDR bla reporter | VDR cytotox | others
O=S(=O)(c1ccc(Br)cc1)N1CCn2cccc2C1c1ccc(Br)cc1 (stereo unspecified) | -6% | x | x | -24% | 2% | x | x | x | x
Cc1cc2nc(N(Cc3cccnc3)C(=O)c3ccc(Cl)s3)sc2cc1C | 0% | x | x | u | 4% | x | x | x | x
CCc1cccc(NC(=O)COc2cc(=O)n(CC)c3ccccc23)c1 | 1% | x | x | -19% | -1% | x | x | x | x
Cc1ccc(C(=O)N2C(=S)C(c3ccc(F)cc3)=NC23CCN(C)CC3)cc1 | -1% | -1% | 24µM* | u | u | 18* | 22µM* | 26µM* | u
CCOc1ccccc1NC(=O)c1nc(S(=O)(=O)Cc2cccc(C)c2)ncc1Cl | -6% | -6% | u | -3% | 16µM* | 8.4* | u | 3.3µM* | 7.3µM*
CCN(CC)C(=O)CN1C(=O)COc2ccc(S(=O)(=O)N3CCOCC3)cc21 | -3% | x | x | -5% | -13% | x | x | x | x
CCOc1cc(/C=C\c2[nH]c(=O)[nH]c(=O)c2[N+](=O)[O-])ccc1OC(C)CC (stereo unspecified) | -13% | -2% | -20% | -14% | 11µM* | 8.4* | 175% | u | 19%
c1cn2cc(-c3ccc4c(c3)OCO4)nc2s1 | -3% | -11% | 24µM* | -11% | 20µM* | u | u | 22% | -29%
Cc1[nH]n(-c2ncc(-c3ccc(Cl)cc3)s2)c(=O)c1C(c1ccc(Cl)cc1)C(C#N)C#N (stereo unspecified) | 31% | -7% | 9.5µM* | -13% | 50µM* | 8.4* | 7.9µM* | 14% | -6%
O=C(CSc1nc(-c2cccs2)cc(C(F)(F)F)n1)Nc1ccccc1Cl | -7% | x | x | -8% | -4% | x | x | x | x
Cc1cccc(/C=C/C(=O)c2ccc([N+](=O)[O-])o2)c1 | u | -18% | u | u | 8.9µM* | 1.1* | 1.3µM* | 5.2µM* | u
